Assay [1] is described as follows: qHTS assay to identify aromatase inhibitors - cell viability counter screen (AID 743084).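 Further: cells stimulated with testosterone during compound exposure; nearly all actives have a fitted effect of over 55% in size.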 Further: potency means the concentration at half of the fitted maximal effect.
Assay [2] is described as follows: qHTS assay to identify small molecule that activate the aryl hydrocarbon receptor (AhR) signaling pathway - cell viability counter screen (AID 743086).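 Further: HepG2 liver cells carrying the AhR DRE luciferase reporter; series mostly up to about 70 µM; nearly all actives have a fitted effect of over 45% in size.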 The method in brief:
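HepG2-AhR-luc (HG2L7.5c1) cells, 4000/well, were preincubated 5 h at 37C, exposed to compound in qHTS format for 24 hr at 37C, then given CellTiter-Fluor for 30 min; viability was read as fluorescence in the reporter wells.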
On the technique in general: Quantitative high-throughput screening tests each substance at several concentrations.

Assay [3] concerns the target Peroxisome proliferator-activated receptor gamma (Homo sapiens) (UniProt P37231). Kind of assay: qHTS assay to identify small molecule agonists of the peroxisome proliferator-activated receptor gamma (PPARg) signaling pathway (AID 743094; active means well fitted activation curve with a large enough effect in the signal ratio in the repeat runs, not every such curve was filed as active; the % refers to the signal ratio). The method in brief:
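Cell-based bla reporter, HEK293H background, PPARg-driven UAS. Pre-incubation 5 h, 37C, 5% CO2. Compound 17 h, 37C. Substrate 1 h RT; fluorescence.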

Assay [4] has the same target. Description: qHTS assay to identify small molecule antagonists of the peroxisome proliferator-activated receptor gamma (PPARg) signaling pathway (AID 743191; calls by dose curve; further: series mostly up to about 63 µM; nearly all actives have a fitted effect of over 30% in size). The method in brief:
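GeneBLAzer PPARg UAS-bla HEK293H cells carrying a UAS-driven beta-lactamase reporter were plated at 3000 cells/well, preincubated 5 h at 37C, then given compound for 17 h at 37C; LiveBLAzer B/G FRET substrate was read after 1 h at room temperature.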

Assay [5] can be described thus: qHTS assay to identify small molecule antagonists of the peroxisome proliferator-activated receptor gamma (PPARg) signaling pathway - cell viability counter screen (AID 743194). Further: nearly all actives have a fitted effect of over 55% in size. Further: potency means the concentration at half of the fitted maximal effect. The note with it: Potency: co-treated with 50 nM rosiglitazone unless noted. The method in brief:
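PPARg-UAS-bla HEK293H cells were plated, rested 5 h at 37 C, then treated with compounds plus rosiglitazone (50 nM final) for 17 h at 37 C; viability was then read by CellTiter-Glo luminescence after 30 min at room temperature.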

Assay [6] in a line: qHTS assay for small molecule agonists of the antioxidant response element (ARE) signaling pathway - cell viability counter screen (AID 743203; calls by dose curve; further: nearly all actives have a fitted effect of over 55% in size; further: potency means the concentration at half of the fitted maximal effect). In short, it runs like this: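 Measured in the same wells as the beta-lactamase ARE reporter, this read-out is CellTiter-Glo luminescence from HepG2 ARE-bla cells given compounds for 16 hrs.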
The nature of assay [7]: qHTS assay for small molecule activators of the heat shock response signaling pathway - cell viability counter screen (AID 743209). Further: nearly all actives have a fitted effect of over 50% in size. Further: potency means the concentration at half of the fitted maximal effect. The method in brief:
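Same-well multiplex: after 2.5 h room-temperature incubation with LiveBLAzer B/G substrate and fluorescence reading, CellTiter-Glo reagent was added to HSE-bla HeLa cells that had received compound for 5 h at 37 C; luminescence read after 30 min.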

Assay [8] is described as follows: qHTS assay for small molecule activators of the heat shock response signaling pathway (AID 743210; active means well fitted activation curve with a large enough effect in the signal ratio in the repeat runs, with a control signal flat, not every such curve was filed as active; the % refers to the signal ratio; further: series mostly up to about 63 µM). In short, it runs like this:
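Heat shock element–beta-lactamase HeLa reporter cells; qHTS with compounds for 5 h at 37 C; detection by FRET substrate fluorescence after 2.5 h at RT.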

The nature of assay [9]: qHTS assay to identify small molecule agonists of the peroxisome proliferator-activated receptor delta (PPARd) signaling pathway - cell viability counter screen (AID 743211). Further: nearly all actives have a fitted effect of over 55% in size. Further: potency means the concentration at half of the fitted maximal effect. The method in brief:
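Viability was measured as CellTiter-Glo luminescence (30 min, room temperature) in the same wells as the beta-lactamase readout. GeneBLAzer PPARd UAS-bla HEK293H cells received compound after 5 h plating and were incubated 17 h at 37 C.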

A short description of assay [10]: qHTS assay to identify small molecule antagonists of the peroxisome proliferator-activated receptor delta (PPARd) signaling pathway - cell viability counter screen (AID 743213). Further: nearly all actives have a fitted effect of over 50% in size. Further: potency means the concentration at half of the fitted maximal effect. In short, it runs like this:
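HEK293H cells with the PPARd UAS-bla reporter, co-treated 17 h at 37 C with compounds and L165041 (300 nM final), were lysed with CellTiter-Glo. Luminescence indicated viable cell content.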

The target in assay [11] is Peroxisome proliferator-activated receptor delta (Homo sapiens) (UniProt Q03181). Kind of assay: qHTS assay to identify small molecule antagonists of the peroxisome proliferator-activated receptor delta (PPARd) signaling pathway (AID 743215; active means well fitted inhibition curve with a large enough effect in the signal ratio in the repeat runs, not every such curve was filed as active; the % refers to the signal ratio;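 further: cells stimulated with agonist L165041 at 300 nM final during compound exposure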; further: potency means the concentration at half of the fitted maximal effect). The method in brief:
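Fluorescence from cleaved LiveBLAzer B/G FRET substrate (2 h, room temperature) reports PPARd-driven beta-lactamase in HEK293H UAS-bla cells. Cells had been treated 17 h at 37 C with compound plus 300 nM final L165041.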

For assay [12], the target named is Bile acid receptor (Homo sapiens) (UniProt Q96RI1). Kind of assay: qHTS assay to identify small molecule antagonists of the farnesoid-X-receptor (FXR) signaling pathway (AID 743217; active means well fitted inhibition curve with a large enough effect in the signal ratio in the repeat runs, not every such curve was filed as active; the % refers to the signal ratio). In short, it runs like this:
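FRET fluorescence after 2 h room-temperature LiveBLAzer loading gives the readout. Prior step: FXR-bla HEK 293T cells, seeded and incubated 5 h, received test compounds plus 50 uM final CDCA for 16 h at 37 °C.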

Assay [13] is described as follows: qHTS assay to identify small molecule agonists of the farnesoid-X-receptor (FXR) signaling pathway - cell viability counter screen (AID 743218). Further: nearly all actives have a fitted effect of over 45% in size. Further: potency means the concentration at half of the fitted maximal effect. The method in brief:
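Readout: CellTiter-Glo luminescence, 30 min RT, multiplexed after the FXR-bla FRET reading. HEK 293T FXR-UAS-bla cells received compound 5 h post-plating and were incubated 16 h at 37 C.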

For assay [14], the target named is Bile acid receptor (Homo sapiens) (UniProt Q96RI1). Description: qHTS assay to identify small molecule agonists of the farnesoid-X-receptor (FXR) signaling pathway (AID 743220; active means well fitted activation curve with a large enough effect in the signal ratio in the repeat runs, not every such curve was filed as active; the % refers to the signal ratio). The method in brief:
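FXR-UAS-bla HEK 293T cells carrying a UAS-driven beta-lactamase reporter were plated for 5 h at 37C/5% CO2, then exposed to DMSO-dissolved Tox21 10K compounds for 16 h at 37C. A LiveBLAzer B/G FRET substrate was loaded for 2 h at room temperature before fluorescence reading.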

Assay [15] in a line: qHTS assay to identify small molecule antagonists of the farnesoid-X-receptor (FXR) signaling pathway - cell viability counter screen (AID 743221; active means well fitted cell-killing curve with a large enough effect in the repeat runs, not every such curve was filed as active; further: nearly all actives have a fitted effect of over 50% in size; further: potency means the concentration at half of the fitted maximal effect). The method in brief:
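Cytotoxicity counter screen run in the FXR-bla reporter wells: HEK 293T cells exposed to compound with 50 uM (final) chenodeoxycholic acid for 16 h, 37 C, then viability measured by CellTiter-Glo luminescence after 30 min, room temperature.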

In assay [16] the target is Vitamin D3 receptor (Homo sapiens) (UniProt P11473). Kind of assay: qHTS assay to identify small molecule agonists of the vitamin D receptor (VDR) signaling pathway (AID 743222; calls by dose curve). The method in brief: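 Following 4 h attachment at 37C, VDR-bla cells (2,000 per well) received DMSO-dissolved compounds or controls. After 16 h incubation, LiveBLAzer B/G FRET substrate was added and fluorescence read 2 h later at room temperature.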

Assay [17] shares this target. Kind of assay: qHTS assay to identify small molecule antagonists of the vitamin D receptor (VDR) signaling pathway (AID 743223; active means well fitted inhibition curve with a large enough effect in the signal ratio in the repeat runs, not every such curve was filed as active; the % refers to the signal ratio). The method in brief: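 Antagonist mode: compound added to VDR-bla cells alongside agonist 1alpha,25-dihydroxyvitamin D3 (3 nM final), incubation 16 h at 37C. Read-out is LiveBLAzer FRET fluorescence, 2 h at room temperature.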
The nature of assay [18]: qHTS assay for small molecule agonists of the antioxidant response element (ARE) signaling pathway (AID 743202; active means well fitted activation curve with a large enough effect in the signal ratio in the repeat runs, not every such curve was filed as active; the % refers to the signal ratio). The method in brief:
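Following a 16 h, 37 C exposure of reporter HepG2 cells (ARE-driven beta-lactamase, 2,000 cells/well) to compounds, FRET substrate was applied for 2 h at room temperature and fluorescence intensity recorded.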

For assay [19], the target named is Peroxisome proliferator-activated receptor delta (Homo sapiens) (UniProt Q03181). Description: qHTS assay to identify small molecule agonists of the peroxisome proliferator-activated receptor delta (PPARd) signaling pathway (AID 743212; calls by dose curve). In short, it runs like this:
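Beta-lactamase reporter read by fluorescence (LiveBLAzer B/G FRET, 2 h, room temperature). Test agents, in DMSO, incubated at 37 C with PPARd-bla HEK293H cells.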

The target in assay [20] is Aryl hydrocarbon receptor (Homo sapiens) (UniProt P35869). Kind of assay: qHTS assay to identify small molecule that activate the aryl hydrocarbon receptor (AhR) signaling pathway (AID 743085).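 Further: HG2L7.5c1 human HepG2 liver cells with stably integrated DRE-driven firefly reporter; series mostly up to about 70 µM; nearly all actives have a fitted effect of over 15% in size.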 In short, it runs like this:
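Luminescence (ONE-Glo) from a dioxin-responsive-element luciferase reporter in HG2L7.5c1 HepG2 cells after 24 hr compound exposure at 37C; viability measured by CellTiter-Fluor fluorescence beforehand.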

Results filed as inconclusive are left out. Values without a mark were called inactive. Calls of active or inactive are those of the source. Unless noted, the call rests on the fitted dose curve; in most records, active means well fitted curve in the direction sought with a large enough effect in the repeat runs; inconclusive means weak or mixed curves; inactive means no such curve, though single readings can be large; an effect the other way counts as inactive or inconclusive.

Sequence of Peroxisome proliferator-activated receptor gamma (Homo sapiens) (P37231 whole entry, looked up): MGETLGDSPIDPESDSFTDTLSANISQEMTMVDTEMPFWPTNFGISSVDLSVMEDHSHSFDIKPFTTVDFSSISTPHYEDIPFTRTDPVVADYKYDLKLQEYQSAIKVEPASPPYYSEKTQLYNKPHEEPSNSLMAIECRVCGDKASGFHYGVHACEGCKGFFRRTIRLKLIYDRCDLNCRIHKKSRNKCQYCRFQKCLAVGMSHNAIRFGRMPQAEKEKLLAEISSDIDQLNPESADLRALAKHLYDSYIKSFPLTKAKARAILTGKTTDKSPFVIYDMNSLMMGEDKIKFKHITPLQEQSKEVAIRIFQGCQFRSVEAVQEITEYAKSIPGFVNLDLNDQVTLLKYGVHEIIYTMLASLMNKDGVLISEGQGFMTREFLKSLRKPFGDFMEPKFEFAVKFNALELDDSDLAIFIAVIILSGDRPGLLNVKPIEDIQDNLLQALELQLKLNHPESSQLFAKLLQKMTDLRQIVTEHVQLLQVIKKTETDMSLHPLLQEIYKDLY
Sequence of Peroxisome proliferator-activated receptor delta (Homo sapiens) (Q03181 whole entry, looked up): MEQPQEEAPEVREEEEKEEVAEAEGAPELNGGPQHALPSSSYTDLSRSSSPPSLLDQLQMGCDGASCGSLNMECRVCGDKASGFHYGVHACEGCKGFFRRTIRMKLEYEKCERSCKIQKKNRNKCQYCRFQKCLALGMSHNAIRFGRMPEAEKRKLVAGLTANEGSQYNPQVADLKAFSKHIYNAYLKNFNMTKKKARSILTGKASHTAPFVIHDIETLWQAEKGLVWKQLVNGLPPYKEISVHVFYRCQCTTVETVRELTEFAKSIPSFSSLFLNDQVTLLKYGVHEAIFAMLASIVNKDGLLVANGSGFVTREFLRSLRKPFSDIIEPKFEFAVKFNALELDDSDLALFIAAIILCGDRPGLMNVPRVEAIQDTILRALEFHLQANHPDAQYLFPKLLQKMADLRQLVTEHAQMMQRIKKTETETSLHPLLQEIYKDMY
Sequence of Bile acid receptor (Homo sapiens) (Q96RI1 whole entry, looked up): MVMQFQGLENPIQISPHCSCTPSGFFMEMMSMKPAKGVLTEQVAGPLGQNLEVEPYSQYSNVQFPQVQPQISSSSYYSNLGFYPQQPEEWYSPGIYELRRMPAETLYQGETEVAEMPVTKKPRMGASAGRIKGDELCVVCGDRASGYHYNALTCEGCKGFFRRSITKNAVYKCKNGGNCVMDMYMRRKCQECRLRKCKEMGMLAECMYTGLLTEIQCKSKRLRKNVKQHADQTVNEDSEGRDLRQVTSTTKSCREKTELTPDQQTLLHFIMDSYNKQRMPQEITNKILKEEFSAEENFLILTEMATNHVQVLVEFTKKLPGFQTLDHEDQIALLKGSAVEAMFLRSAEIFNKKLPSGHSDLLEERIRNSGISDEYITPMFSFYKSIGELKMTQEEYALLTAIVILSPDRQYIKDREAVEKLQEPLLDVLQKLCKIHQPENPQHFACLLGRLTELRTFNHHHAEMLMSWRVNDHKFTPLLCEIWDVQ
Sequence of Vitamin D3 receptor (Homo sapiens) (P11473 whole entry, looked up): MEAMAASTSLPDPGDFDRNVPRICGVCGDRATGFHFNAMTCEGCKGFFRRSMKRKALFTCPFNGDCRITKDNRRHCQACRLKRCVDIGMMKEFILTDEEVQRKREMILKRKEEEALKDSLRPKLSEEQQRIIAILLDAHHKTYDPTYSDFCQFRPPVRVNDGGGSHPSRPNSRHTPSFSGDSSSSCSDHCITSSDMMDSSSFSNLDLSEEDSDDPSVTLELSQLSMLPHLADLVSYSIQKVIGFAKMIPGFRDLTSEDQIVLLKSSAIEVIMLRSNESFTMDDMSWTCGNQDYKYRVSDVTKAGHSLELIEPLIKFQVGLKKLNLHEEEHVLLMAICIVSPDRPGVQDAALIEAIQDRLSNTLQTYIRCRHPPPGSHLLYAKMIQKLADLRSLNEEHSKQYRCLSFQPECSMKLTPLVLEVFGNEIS
Sequence of Aryl hydrocarbon receptor (Homo sapiens) (P35869 whole entry, looked up): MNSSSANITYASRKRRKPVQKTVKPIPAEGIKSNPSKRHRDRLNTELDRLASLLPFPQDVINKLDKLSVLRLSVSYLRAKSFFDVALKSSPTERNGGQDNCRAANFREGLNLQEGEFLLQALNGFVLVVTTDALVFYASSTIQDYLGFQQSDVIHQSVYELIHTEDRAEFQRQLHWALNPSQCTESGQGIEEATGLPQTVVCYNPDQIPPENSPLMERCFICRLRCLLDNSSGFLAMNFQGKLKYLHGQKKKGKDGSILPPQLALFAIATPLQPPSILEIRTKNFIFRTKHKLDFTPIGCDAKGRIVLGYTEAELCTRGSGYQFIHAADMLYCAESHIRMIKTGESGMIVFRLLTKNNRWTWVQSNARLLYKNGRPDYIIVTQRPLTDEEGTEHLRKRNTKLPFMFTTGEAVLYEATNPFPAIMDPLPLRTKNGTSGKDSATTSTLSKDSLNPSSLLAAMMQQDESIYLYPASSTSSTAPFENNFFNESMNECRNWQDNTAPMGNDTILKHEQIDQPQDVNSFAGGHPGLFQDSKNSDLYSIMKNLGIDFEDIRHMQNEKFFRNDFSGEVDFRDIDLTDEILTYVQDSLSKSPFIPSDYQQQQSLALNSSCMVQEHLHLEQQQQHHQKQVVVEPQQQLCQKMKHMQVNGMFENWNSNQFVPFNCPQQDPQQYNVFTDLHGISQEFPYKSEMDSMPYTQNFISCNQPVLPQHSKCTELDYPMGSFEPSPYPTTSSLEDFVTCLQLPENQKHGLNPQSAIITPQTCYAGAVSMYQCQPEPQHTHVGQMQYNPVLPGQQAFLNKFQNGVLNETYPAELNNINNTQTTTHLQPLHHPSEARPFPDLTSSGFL

Consider `CCN(CC)CCN1C(=O)CN=C(c2ccccc2F)c2cc(Cl)ccc21`, for which the Potency entry in assay [1], in assay [2], in [3], in assay [4], in assay [5] and in [6] was “inactive” throughout. The Potency result in [7], in [8], in assay [9], in [10], in [11] and in assay [12] was “inactive” throughout. The Potency entry in assay [13], in [14], in assay [15], in [16] and in [17] was “inactive” each time.

For `CCCCc1ccccc1`, the Potency result in [1], in [2], in assay [3], in [6], in [7] and in [9] was “inactive” in each case. Further, the Potency entry in assay [10], in [11], in assay [13], in assay [15] and in assay [17] was “inactive” in each case.

In the case of `C=CCOC(=O)c1ccccc1N`, the Potency result in assay [1], in [2], in [3], in [4], in [5] and in assay [18] was “inactive” throughout. Moreover, the Potency entry in [6], in assay [7], in assay [8], in assay [9], in [19] and in assay [10] was “inactive” each time. Besides, the Potency result in assay [11], in assay [13], in assay [15] and in assay [16] was “inactive” in each case.

As for `CCN1CCC2(CC1)COc1cc3c(cc12)N(C(=O)c1ccc(-c2ccc(-c4nnc(C)o4)cc2C)cc1)CC3`, the Potency in assay [1] is 39.9 µM (active); in assay [5], 7.16 µM (active); in [6], 7.1 µM (active); in assay [7], 45.2 µM (active); in [9], 9.01 µM (active); in assay [10], 6.38 µM (active). In addition, the Potency in [11] is 18 µM (active); in assay [13] it was 14.3 µM (active); in assay [15], 45.2 µM (active). Also, the Potency entry in [20] was “inactive”.

In the case of `Cc1cccc(Cc2cnc[nH]2)c1C`, the Potency entry in assay [1], in assay [2], in [3], in [4], in assay [5] and in assay [6] was “inactive” throughout. Moreover, the Potency entry in assay [7], in [9], in assay [11], in assay [13], in [15] and in assay [17] was “inactive” throughout.

Turning to `Clc1cc(Cl)c(-c2cc(Cl)c(Cl)cc2Cl)cc1Cl`, the Potency entry in assay [1], in assay [2], in assay [3], in assay [5], in [18] and in assay [6] was “inactive” each time. Moreover, the Potency entry in assay [7], in assay [8], in [19], in assay [12], in assay [13] and in assay [14] was “inactive” in each case. Moreover, the Potency result in assay [15], in assay [16] and in [17] was “inactive” each time.

For `Brc1cccc(-c2ccccc2)c1`, the Potency result in [1], in [20], in assay [5], in assay [18], in assay [6] and in assay [7] was “inactive” each time. Moreover, the Potency entry in assay [8], in assay [9], in [10], in assay [12], in assay [13] and in [14] was “inactive” throughout. Besides, the Potency result in [15] and in assay [17] was “inactive” each time.

`C=CC(=C)C`: the Potency entry in [1], in [2], in assay [3], in [4], in assay [5] and in [18] was “inactive” in each case. Besides, the Potency entry in [6], in [7], in assay [9], in assay [19], in [10] and in [11] was “inactive” each time. Moreover, the Potency result in [12], in assay [13], in [14], in assay [15], in assay [16] and in assay [17] was “inactive” in each case.
